In ChEMBL document CHEMBL2218924, “A broad activity screen in support of a chemogenomic map for kinase signalling research and drug discovery” (Biochem J, 2013):

Assays:
[1] = molecular target: T1, Interleukin-1 receptor-associated kinase 4 (Homo sapiens) (UniProt Q9NWZ3); details: at 1 µM
T1 sequence (whole entry): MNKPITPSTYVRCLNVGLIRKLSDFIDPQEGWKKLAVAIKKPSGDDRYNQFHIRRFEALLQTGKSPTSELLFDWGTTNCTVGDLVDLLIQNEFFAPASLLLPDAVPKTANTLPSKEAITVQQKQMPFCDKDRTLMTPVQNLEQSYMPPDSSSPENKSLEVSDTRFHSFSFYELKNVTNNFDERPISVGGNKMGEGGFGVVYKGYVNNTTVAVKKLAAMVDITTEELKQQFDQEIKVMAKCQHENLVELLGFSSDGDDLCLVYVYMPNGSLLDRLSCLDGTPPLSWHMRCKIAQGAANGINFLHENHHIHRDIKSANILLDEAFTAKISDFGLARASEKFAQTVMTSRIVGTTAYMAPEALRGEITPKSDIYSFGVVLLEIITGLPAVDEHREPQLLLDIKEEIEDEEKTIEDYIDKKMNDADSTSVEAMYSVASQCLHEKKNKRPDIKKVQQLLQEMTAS

[2] = molecular target: T1, Interleukin-1 receptor-associated kinase 4 (Homo sapiens); details: at 10 µM
[3] = molecular target: Insulin receptor-related protein (Homo sapiens) (UniProt P14616); details: at 1 µM
Sequence of Insulin receptor-related protein (Homo sapiens) (P14616 27-742 limits assumed): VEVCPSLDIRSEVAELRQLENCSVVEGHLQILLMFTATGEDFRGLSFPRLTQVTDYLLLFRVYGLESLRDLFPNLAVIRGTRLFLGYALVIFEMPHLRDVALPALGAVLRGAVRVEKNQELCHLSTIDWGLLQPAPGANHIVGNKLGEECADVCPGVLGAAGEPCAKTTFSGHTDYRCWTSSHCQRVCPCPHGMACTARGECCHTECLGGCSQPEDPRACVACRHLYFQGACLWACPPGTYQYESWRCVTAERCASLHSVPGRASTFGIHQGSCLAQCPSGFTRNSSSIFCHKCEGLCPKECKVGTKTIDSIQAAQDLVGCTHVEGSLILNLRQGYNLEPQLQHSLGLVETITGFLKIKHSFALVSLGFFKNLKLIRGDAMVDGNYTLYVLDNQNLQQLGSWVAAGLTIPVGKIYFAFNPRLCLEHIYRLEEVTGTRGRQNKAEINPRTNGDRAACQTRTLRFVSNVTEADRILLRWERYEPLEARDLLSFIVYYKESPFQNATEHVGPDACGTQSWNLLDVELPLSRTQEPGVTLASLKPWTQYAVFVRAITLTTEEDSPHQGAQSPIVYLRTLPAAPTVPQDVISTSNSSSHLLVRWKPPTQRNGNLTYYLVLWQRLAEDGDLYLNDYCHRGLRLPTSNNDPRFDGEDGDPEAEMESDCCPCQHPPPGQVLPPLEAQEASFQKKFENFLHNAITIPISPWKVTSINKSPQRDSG
Sequence of Insulin receptor-related protein (Homo sapiens) (P14616 747-1297 limits assumed): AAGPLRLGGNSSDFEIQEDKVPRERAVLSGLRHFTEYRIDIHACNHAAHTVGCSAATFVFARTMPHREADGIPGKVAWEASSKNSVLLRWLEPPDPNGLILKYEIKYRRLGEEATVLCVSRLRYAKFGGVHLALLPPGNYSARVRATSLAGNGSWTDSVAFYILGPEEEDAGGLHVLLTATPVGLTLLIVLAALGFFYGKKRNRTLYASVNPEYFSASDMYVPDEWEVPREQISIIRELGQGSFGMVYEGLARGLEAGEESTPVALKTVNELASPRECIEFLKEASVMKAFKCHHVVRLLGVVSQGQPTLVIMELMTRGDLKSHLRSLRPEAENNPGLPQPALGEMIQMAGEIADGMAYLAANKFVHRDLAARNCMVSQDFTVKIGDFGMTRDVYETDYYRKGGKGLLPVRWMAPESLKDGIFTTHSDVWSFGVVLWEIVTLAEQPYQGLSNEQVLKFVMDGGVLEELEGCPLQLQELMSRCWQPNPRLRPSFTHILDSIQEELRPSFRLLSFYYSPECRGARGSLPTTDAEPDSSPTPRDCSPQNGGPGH

[4] = molecular target: Insulin receptor-related protein (Homo sapiens) (UniProt P14616); details: at 10 µM
[5] = molecular target: T2, Tyrosine-protein kinase ITK/TSK (Homo sapiens) (UniProt Q08881); details: at 1 µM
T2 sequence (whole entry): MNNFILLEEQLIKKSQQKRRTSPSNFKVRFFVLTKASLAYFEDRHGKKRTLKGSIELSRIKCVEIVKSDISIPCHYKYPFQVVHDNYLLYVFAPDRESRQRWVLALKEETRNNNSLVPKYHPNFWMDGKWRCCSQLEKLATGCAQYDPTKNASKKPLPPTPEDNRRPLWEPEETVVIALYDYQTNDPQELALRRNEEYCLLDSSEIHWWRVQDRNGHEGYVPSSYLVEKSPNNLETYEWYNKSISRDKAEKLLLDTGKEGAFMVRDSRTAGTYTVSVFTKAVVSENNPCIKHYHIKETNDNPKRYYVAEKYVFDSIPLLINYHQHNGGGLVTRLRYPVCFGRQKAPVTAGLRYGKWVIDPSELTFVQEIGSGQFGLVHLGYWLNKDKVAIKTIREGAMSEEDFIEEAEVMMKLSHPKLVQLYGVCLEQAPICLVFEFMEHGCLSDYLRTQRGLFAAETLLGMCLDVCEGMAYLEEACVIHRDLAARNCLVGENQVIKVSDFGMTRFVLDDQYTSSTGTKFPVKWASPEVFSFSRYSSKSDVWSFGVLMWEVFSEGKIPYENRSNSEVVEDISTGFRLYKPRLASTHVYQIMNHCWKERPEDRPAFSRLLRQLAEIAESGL

[6] = molecular target: T2, Tyrosine-protein kinase ITK/TSK (Homo sapiens); details: at 10 µM
[7] = molecular target: Tyrosine-protein kinase JAK2 (Homo sapiens) (UniProt O60674); details: at 10 µM
Sequence of Tyrosine-protein kinase JAK2 (Homo sapiens) (O60674 whole entry): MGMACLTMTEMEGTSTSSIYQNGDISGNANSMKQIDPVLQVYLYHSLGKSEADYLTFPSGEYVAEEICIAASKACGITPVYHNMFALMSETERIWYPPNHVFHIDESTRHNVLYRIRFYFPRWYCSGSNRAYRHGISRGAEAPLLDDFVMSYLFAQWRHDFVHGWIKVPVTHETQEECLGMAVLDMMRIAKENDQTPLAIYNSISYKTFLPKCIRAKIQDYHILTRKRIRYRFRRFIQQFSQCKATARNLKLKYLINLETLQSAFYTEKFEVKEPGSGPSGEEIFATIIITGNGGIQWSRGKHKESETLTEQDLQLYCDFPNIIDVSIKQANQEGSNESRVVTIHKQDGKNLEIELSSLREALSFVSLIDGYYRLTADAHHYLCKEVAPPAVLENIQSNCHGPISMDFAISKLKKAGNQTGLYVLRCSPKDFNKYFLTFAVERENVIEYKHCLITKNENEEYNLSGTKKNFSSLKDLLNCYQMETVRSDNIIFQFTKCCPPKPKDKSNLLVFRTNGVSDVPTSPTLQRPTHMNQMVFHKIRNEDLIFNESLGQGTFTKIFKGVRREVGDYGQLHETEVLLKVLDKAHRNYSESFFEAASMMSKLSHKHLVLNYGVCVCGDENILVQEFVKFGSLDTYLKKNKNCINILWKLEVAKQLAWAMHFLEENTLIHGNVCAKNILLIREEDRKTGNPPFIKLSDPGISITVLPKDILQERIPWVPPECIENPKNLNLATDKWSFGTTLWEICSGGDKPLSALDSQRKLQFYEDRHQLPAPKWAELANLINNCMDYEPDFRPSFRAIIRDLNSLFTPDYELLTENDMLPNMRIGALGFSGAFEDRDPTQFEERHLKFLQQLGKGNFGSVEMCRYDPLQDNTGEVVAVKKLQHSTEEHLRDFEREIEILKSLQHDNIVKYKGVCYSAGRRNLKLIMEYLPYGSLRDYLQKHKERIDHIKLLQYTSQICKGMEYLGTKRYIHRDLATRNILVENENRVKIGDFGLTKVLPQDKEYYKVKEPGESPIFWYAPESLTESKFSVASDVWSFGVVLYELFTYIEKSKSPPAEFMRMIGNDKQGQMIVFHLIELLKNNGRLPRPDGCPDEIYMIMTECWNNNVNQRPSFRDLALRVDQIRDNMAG

[8] = molecular target: T3, Tyrosine-protein kinase JAK3 (Homo sapiens) (UniProt P52333); details: at 1 µM
T3 sequence (whole entry): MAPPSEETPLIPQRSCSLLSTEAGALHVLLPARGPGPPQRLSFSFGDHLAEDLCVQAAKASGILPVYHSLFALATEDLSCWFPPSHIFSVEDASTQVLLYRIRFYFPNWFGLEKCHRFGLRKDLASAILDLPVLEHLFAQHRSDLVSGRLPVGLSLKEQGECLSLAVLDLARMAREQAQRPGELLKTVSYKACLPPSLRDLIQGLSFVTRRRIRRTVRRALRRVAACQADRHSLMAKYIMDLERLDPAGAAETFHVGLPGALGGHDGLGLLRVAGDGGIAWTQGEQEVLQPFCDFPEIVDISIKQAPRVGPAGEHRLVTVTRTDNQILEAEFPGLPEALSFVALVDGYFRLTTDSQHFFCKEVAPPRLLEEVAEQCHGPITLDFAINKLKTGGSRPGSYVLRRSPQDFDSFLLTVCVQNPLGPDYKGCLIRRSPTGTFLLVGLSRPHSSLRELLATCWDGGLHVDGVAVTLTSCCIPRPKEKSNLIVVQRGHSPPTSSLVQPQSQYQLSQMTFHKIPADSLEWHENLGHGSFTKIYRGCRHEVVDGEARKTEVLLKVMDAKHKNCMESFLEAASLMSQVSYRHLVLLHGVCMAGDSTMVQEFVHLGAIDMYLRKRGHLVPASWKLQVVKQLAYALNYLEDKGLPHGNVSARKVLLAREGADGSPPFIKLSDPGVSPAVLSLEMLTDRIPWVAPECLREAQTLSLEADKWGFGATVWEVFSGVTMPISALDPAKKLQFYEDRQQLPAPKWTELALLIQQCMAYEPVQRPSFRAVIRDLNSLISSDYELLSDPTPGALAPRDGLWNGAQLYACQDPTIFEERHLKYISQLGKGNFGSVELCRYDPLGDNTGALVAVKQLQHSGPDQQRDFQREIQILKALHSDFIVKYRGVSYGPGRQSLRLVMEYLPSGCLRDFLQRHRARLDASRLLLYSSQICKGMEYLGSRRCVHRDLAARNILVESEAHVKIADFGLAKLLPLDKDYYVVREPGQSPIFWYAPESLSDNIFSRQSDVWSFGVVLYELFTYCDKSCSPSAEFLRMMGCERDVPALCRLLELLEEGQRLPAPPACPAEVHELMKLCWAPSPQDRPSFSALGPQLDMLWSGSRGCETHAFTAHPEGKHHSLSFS

[9] = molecular target: T3, Tyrosine-protein kinase JAK3 (Homo sapiens); details: at 10 µM
[10] = molecular target: Mitogen-activated protein kinase 9 (Homo sapiens) (UniProt P45984); details: at 1 µM
[11] = molecular target: Mitogen-activated protein kinase 9 (Homo sapiens) (UniProt P45984); details: at 10 µM
[12] = molecular target: Mitogen-activated protein kinase 10 (Homo sapiens) (UniProt P53779); details: at 1 µM
[13] = molecular target: Mitogen-activated protein kinase 10 (Homo sapiens) (UniProt P53779); details: at 10 µM
[14] = molecular target: Vascular endothelial growth factor receptor 2 (Homo sapiens) (UniProt P35968); details: at 1 µM
Sequence of Vascular endothelial growth factor receptor 2 (Homo sapiens) (P35968 whole entry, the tested form may be a part): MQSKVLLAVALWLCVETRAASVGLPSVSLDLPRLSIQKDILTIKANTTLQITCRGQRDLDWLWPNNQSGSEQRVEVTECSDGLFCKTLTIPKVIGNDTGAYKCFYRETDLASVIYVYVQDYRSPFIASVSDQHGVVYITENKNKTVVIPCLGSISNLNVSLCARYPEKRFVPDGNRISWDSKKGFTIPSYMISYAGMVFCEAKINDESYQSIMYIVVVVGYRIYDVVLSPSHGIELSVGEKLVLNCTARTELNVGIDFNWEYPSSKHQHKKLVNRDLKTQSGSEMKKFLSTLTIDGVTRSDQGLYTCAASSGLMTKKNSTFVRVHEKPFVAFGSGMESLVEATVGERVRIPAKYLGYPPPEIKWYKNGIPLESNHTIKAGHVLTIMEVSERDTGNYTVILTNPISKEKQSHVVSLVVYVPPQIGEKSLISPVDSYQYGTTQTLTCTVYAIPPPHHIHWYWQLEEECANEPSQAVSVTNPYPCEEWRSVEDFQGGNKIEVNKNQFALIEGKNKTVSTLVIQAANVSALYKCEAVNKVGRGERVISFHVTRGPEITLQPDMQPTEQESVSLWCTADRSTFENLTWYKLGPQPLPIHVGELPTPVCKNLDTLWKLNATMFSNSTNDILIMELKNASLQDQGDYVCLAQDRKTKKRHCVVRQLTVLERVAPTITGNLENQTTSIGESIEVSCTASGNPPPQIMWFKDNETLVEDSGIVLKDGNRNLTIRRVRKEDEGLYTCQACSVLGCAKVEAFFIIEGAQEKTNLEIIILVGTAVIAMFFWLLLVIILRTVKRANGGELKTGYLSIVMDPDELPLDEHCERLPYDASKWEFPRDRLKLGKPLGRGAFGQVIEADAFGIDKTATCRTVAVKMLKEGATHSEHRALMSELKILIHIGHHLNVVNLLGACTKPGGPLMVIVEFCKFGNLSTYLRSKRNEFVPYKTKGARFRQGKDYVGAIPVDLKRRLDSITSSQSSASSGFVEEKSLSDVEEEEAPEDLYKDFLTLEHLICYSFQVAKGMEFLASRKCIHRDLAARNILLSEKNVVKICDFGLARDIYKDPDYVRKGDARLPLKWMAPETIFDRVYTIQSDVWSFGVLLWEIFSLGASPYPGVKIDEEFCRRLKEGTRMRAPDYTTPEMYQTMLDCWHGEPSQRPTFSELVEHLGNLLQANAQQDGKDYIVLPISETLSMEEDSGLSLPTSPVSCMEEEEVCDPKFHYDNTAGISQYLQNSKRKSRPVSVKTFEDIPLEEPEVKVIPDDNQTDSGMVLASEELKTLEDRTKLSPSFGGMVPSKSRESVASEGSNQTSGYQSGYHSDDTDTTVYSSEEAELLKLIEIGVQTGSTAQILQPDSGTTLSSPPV

[15] = molecular target: Vascular endothelial growth factor receptor 2 (Homo sapiens) (UniProt P35968); details: at 10 µM
[16] = molecular target: LIM domain kinase 1 (Homo sapiens) (UniProt P53667); details: at 1 µM
Sequence of LIM domain kinase 1 (Homo sapiens) (P53667 whole entry, looked up, the tested form may be a part): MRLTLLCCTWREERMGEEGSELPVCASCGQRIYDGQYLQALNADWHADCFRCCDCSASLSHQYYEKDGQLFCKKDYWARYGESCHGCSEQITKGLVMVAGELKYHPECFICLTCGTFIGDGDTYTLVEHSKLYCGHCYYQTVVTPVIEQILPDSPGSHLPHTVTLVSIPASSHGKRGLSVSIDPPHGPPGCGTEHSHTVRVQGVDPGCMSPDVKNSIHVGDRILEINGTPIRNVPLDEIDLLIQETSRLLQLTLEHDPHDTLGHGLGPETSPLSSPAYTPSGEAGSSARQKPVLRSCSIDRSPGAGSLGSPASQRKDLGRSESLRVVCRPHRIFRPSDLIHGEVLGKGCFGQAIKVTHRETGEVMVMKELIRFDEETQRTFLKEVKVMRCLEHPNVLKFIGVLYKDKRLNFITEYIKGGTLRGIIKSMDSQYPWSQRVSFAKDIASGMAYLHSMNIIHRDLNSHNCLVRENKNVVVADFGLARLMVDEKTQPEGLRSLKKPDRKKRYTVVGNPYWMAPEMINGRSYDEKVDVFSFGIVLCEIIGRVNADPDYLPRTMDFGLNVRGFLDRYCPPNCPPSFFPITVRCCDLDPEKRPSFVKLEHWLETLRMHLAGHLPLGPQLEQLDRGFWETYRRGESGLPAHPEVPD

[17] = molecular target: LIM domain kinase 1 (Homo sapiens) (UniProt P53667); details: at 10 µM
[18] = molecular target: Tyrosine-protein kinase JAK2 (Homo sapiens) (UniProt O60674); details: at 1 µM
[19] = molecular target: Mitogen-activated protein kinase 8 (Homo sapiens) (UniProt P45983); details: at 1 µM
Sequence of Mitogen-activated protein kinase 8 (Homo sapiens) (P45983 whole entry): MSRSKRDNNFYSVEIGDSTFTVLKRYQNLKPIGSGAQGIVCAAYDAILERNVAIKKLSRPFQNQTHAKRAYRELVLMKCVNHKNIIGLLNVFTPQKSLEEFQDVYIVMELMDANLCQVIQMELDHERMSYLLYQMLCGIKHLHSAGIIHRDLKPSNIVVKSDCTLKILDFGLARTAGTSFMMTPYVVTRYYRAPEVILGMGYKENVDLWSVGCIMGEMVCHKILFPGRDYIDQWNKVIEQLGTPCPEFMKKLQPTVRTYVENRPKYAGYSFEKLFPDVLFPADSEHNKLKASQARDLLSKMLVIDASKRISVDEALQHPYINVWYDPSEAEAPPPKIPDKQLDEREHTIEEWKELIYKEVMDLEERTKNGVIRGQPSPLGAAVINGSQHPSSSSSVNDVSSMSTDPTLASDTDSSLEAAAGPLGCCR

[20] = molecular target: Mitogen-activated protein kinase 8 (Homo sapiens) (UniProt P45983); details: at 10 µM

Row | Compound | residual activity [1] [%] | residual activity [2] [%] | residual activity [3] [%] | residual activity [4] [%] | residual activity [5] [%] | residual activity [6] [%] | residual activity [7] [%] | residual activity [8] [%] | residual activity [9] [%] | residual activity [10] [%] | residual activity [11] [%] | residual activity [12] [%] | residual activity [13] [%] | residual activity [14] [%] | residual activity [15] [%] | residual activity [16] [%] | residual activity [17] [%] | residual activity [18] [%] | residual activity [19] [%] | residual activity [20] [%]
1 | COc1cc(OC)c(/C=C2\C(=O)Nc3ccccc32)c(OC)c1 | 81 | 75 | 101 | 98 | 101 | 93 | 94 | 105 | 100 | 89 | 88 | 85 | 103 | 96 | 91 | 83 | 83 |  |  | 
2 | CC(C)(C)c1cc(C=C(C#N)C#N)cc(Br)c1O | 112 |  | 105 | 102 | 105 | 104 | 113 | 105 |  | 103 | 114 |  | 54 | 107 | 83 | 111 |  | 110 | 116 | 110
3 | CCc1nc(-c2ccc(OC)cc2)[nH]c1-c1ccncc1 |  |  |  |  |  |  | 105 | 113 | 103 | 102 | 105 | 126 | 123 |  |  | 100 |  | 100 | 104 | 106
4 | O=c1[nH]c2ccccc2n1C1CCN(Cc2ccc(-c3nc4cc5[nH]cnc5cc4nc3-c3ccccc3)cc2)CC1 | 106 | 93 | 124 | 95 | 99 | 95 | 107 | 110 | 126 | 104 | 101 | 105 | 69 | 107 | 90 | 115 | 97 | 120 | 110 | 86
5 | COc1cc2ncnc(Nc3ccc(OCc4ccccc4)cc3)c2cc1OC | 127 | 92 | 125 | 57 | 107 | 99 | 90 | 101 | 100 | 106 | 101 | 106 | 110 | 60 | 11 | 110 | 70 | 110 | 102 | 101
6 | c1cc(-c2cnn3cc(-c4ccc(OCCN5CCCCC5)cc4)cnc23)ccn1 | 81 | 18 |  |  | 54 | 9 |  |  |  |  |  |  | 82 | 4 | 1 |  | 27 |  | 117 | 106
7 | O=C1Nc2ccc3ncsc3c2/C1=C/c1c[nH]cn1 | 41 | 15 | 119 | 36 | 67 | 21 | 18 | 16 | 3 | 71 | 16 | 20 | 20 | 2 | 0 | 55 | 10 | 59 | 63 | 22
8 | O=[N+]([O-])/C=C/c1ccc2c(c1)OCO2 | 116 | 107 | 106 | 82 | 105 | 100 | 118 | 114 | 108 | 99 | 103 | 88 | 92 | 101 | 85 | 114 | 97 | 73 | 120 | 102
